# Rows were chosen to be rich in hits. Some 1.1% of all compounds tested hit in one or more screens of this group.
# SRC1 inh – inhibitors of human steroid receptor coactivator 1 (SRC1); Q15788; HEK293 GAL4-SRC1 luciferase reporter, luminescence; inhibition, % at 3.6 µM; 360,000 compounds, 0.12% hits;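 active means inhibition above the campaign mean plus 3 SD, with each screening campaign given its own cutoff, cut at about 60% in these data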;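 further: 0% = DMSO treated cells and 100% = gossypol at 36 µM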
# SRC3 inh – inhibitors of human steroid receptor coactivator 3 (SRC3); Q9Y6Q9; HEK293 GAL4-SRC3 luciferase reporter, luminescence; inhibition, % at 3.6 µM; 360,000 compounds, 0.17% hits; AID 588352;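 active means inhibition above a per-campaign cutoff, the mean of all compounds plus 3 SD, cut at about 60% in these data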;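 further: 0% = DMSO-treated cells and 100% = gossypol-treated cells at 36 µM; higher means less SRC3-driven luciferase light from the GAL4 reporter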
# Target sequence (Q9Y6Q9 whole entry, looked up, the tested form may be a part): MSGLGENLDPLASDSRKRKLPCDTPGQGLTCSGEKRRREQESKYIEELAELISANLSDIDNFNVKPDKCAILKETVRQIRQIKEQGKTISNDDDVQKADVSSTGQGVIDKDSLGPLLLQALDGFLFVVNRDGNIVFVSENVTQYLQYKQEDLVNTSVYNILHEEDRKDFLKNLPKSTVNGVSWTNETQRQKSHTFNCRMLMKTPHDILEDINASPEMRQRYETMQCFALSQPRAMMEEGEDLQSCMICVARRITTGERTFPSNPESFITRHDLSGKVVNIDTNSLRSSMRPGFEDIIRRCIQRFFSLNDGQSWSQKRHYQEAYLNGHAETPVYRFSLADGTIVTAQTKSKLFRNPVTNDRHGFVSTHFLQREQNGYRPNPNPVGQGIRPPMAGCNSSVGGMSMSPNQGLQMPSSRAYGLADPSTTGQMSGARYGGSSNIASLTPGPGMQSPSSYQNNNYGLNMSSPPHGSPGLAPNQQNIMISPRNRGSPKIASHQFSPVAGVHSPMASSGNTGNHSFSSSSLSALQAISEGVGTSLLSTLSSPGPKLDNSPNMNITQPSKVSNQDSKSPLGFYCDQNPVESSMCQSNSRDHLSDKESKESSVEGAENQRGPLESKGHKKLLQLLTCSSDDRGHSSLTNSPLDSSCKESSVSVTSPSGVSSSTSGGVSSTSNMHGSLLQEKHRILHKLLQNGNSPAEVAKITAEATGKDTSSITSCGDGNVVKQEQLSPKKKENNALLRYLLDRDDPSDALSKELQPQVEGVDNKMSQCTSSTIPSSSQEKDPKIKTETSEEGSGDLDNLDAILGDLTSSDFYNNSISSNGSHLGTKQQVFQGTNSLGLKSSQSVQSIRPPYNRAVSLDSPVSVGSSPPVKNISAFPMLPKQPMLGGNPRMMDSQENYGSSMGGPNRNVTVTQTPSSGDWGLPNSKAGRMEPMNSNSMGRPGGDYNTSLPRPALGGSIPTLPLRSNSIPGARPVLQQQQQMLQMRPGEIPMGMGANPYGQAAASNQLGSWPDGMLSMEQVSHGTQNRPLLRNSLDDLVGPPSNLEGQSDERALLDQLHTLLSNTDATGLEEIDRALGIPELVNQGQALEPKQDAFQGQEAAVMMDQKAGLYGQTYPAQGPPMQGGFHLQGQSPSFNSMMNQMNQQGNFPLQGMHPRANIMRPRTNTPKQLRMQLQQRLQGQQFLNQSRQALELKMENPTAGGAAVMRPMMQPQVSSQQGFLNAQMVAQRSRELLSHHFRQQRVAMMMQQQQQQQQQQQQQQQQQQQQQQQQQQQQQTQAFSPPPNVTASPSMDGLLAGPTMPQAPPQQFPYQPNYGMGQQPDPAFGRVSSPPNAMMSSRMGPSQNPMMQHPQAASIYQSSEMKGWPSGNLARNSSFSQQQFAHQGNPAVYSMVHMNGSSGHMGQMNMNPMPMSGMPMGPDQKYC
# NR2F2 inh – NR2F2 (human) inhibition, primary screen; HEK293T NGFI-A luciferase reporter, luminescence; AID 686940; 370,000 compounds, 0.7% hits; inhibition, % at 8.6 µM;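 active means inhibition above a per-plate cutoff, mean inhibition of test wells between control levels plus 3 SD, cut at about 38% in these data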;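 further: cells cotransfected with COUP-TFII expression vector driving the NGFI-A reporter; 0% = median of COUP-TF2 test wells and 100% = reporter-only cells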
# GalR3 antag – blocks the human galanin receptor 3. O60755. HEK293 GalR3-CNG cAMP membrane potential fluorescence; galR3 body fused to GalR1 C-terminus. inhibition, % at 3 µM. 360,000 compounds, 0.44% hits;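 active means inhibition above the screen-wide average plus 3 SD, cut at about 13% in these data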;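 further: forskolin and galanin both at EC90 stimulate the cells; cAMP rise reported by CNG channel membrane potential dye signal; 0% = forskolin plus galanin with DMSO and 100% = forskolin alone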
# SRC2 inh – inhibits human steroid receptor coactivator 2; HEK293 GAL4-SRC2 luciferase reporter, luminescence; Q15596; 370,000 compounds, 0.17% hits; inhibition, % at 9 µM;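 active means inhibition above the mean inhibition of all tested compounds plus 3 SD, set per campaign, cut at about 52% in these data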;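 further: 0% = DMSO treated cells and 100% = cells given Gossypol at 36 µM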
# LRH-1 inv ag – suppresses constitutive activity of human LRH-1. HEK293T StAR-luciferase reporter, LRH-1 transfected, 24 h. O00482. 360,000 compounds, 0.13% hits. inhibition, % at 3.6 µM;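 active means inhibition above the mean inhibition of all tested compounds plus 3 SD, cut at about 73% in these data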;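 further: 0% = DMSO wells and 100% = reporter-only cells lacking LRH-1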
# GalR3 conf – GalR3 (human) antagonism, confirmation; shares compounds with GalR3 antag; HEK293 GalR3 CNG cAMP biosensor, membrane potential fluorescence; galR3 fused to GalR1 carboxy tail; challenged with forskolin and galanin at EC90; inhibition, % at 3 µM; 1,600 compounds, 59% hits;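 active means inhibition above the primary screen's cutoff, the mean inhibition of all screened compounds plus 3 SD, cut at about 13% in these data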;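 further: 0% = forskolin plus galanin and 100% = forskolin alone with DMSO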
# CNG parental – acts as nonspecific agonist in parental HEK-CNG cells; shares compounds with GalR3 antag; HEK293-CNG parental cells, cAMP membrane potential fluorescence; normalised: DMSO wells 0%, forskolin wells 100%; activation, % at 3 µM; 1,600 compounds, 10% hits; AID 652268; in the data active means activation above about 1.3%
# Gal4-VP16 ctr – counter-screen for COUP-TFII antagonists: inhibitors of VP16 | 2,500 compounds, 25% hits | inhibition, % at 8.5 µM | shares compounds with NR2F2 inh | HEK293 Gal4-VP16 luciferase reporter, luminescence; in the data active means inhibition above about 13%
# COUP-TFII conf – confirmation of human COUP-TFII (NR2F2) inhibitors | 2,500 compounds, 45% hits | HEK293 NGFI-A luciferase reporter, luminescence | AID 687008 | inhibition, % at 8.5 µM | shares compounds with NR2F2 inh;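 active means mean inhibition over three repeats above a set limit taken from the earlier primary screen, cut at about 38% in these data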;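 further: 100% = cells given the luciferase reporter alone without the COUP-TF2 vector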
# * hit, by the source's call; nt = no result shown.
SMILES,SRC1 inh,SRC3 inh,NR2F2 inh,GalR3 antag,SRC2 inh,LRH-1 inv ag,GalR3 conf,CNG parental,others
CC1CC(C)(O)CC(C(O)CC2CC(=O)NC(=O)C2)C1=O (stereo unspecified),94*,93*,87*,-1,72*,98*,nt,nt,Gal4-VP16 ctr=5;COUP-TFII conf=75*
CCC(C)C(NC(=O)CCCNC(=O)CCC(=O)OC1O[C@H]2OC3(C)CC[C@H]4[C@H](C)CCC(C1C)C24OO3)C(=O)O (stereo partly specified),47,68*,49*,-4,-24,90*,nt,nt,Gal4-VP16 ctr=-1;COUP-TFII conf=46*
CCC(=O)N1CCN(CCN=Cc2c(O)n(C)c(=O)n(C)c2=O)CC1,-21,15,0,-3,9,-16,nt,nt,
C=CCOC(=O)N1Cc2ccccc2-n2nncc2C1,1,-29,7,-2,-35,-11,nt,nt,
O=C1NC(=O)C(CCc2ccncc2)(Cc2ccc(OCc3ccccc3)cc2)C(=O)N1,1,4,3,-3,1,6,nt,nt,
CC1C(=O)OC2CCN3CC4OC4(COC(=O)C(C)(O)C1(C)O)C23 (stereo unspecified),0,1,7,-3,13,3,nt,nt,
O=P(O)(O)CN1CCNCCN(CP(=O)(O)O)CCNCC1,-11,-5,12,-6,-1,14,nt,nt,
O=C(CCn1nc(-c2ccc(Cl)cc2)ccc1=O)N1CCC2(CC1)OCCO2,0,2,13,-5,20,23,nt,nt,
C[C@]12CC[C@H](O)C[C@H]1CC[C@@H]1[C@@H]2CC[C@]2(C)[C@@H](C3=CC(=O)OC3)CC[C@]12O,83*,85*,77*,26*,49,102*,nt,nt,Gal4-VP16 ctr=47*;COUP-TFII conf=74*
COc1ccc2c(C)c(CC(=O)N3C[C@H]4C[C@@H](C3)c3cccc(=O)n3C4)c(=O)oc2c1C,-53,-11,8,20*,-1,-1,4,0,
CC(C)(C)NCC(O)c1cc(Cl)c(N)c(Cl)c1 (stereo unspecified),-18,-5,-31,24*,-26,17,31*,5.3*,
CCOC(=O)[C@]12Cc3cc(Cl)ccc3[C@H]1N(Cc1ccccc1)C(=O)c1cc(OC)ccc12,nt,nt,11,-8,6,24,nt,nt,
O=P1(N(CCCl)CCCl)NCCCO1 (stereo unspecified),1,10,1,nt,3,3,nt,nt,
C=CCN1C[C@@H](C)N(C(c2ccc(C(=O)N(CC)CC)cc2)c2cccc(OC)c2)C[C@@H]1C (stereo partly specified),2,-5,2,-1,-12,-6,nt,nt,
CCN1CCN(c2ncnc3ccc(Br)cc23)CC1,51,38,42*,-8,39,19,nt,nt,Gal4-VP16 ctr=11;COUP-TFII conf=23
CC(=O)c1cn(Cc2ccccc2C#N)c2ccccc12,6,28,47*,90*,27,45,103*,1,Gal4-VP16 ctr=2;COUP-TFII conf=53*
COC(=O)C1=C(c2ccc(OC)c(OC)c2)C[C@@H]2CC[C@H]1N2C(=O)NC1CC1,-5,9,-19,15*,-10,-19,1,0,
CC12CC[C@H]3[C@@H](CCC4(O)C[C@H](O)CCC34/C=N/NC(=O)c3ccccc3O)C1(O)CCC2C1=CC(=O)OC1 (stereo partly specified),4,6,-16,30*,-55,24,25*,0,
CC(=O)c1c(C)n(C2CCCCC2)c2ccc(O)cc12,73*,69*,51*,-11,25,38,nt,nt,Gal4-VP16 ctr=17*;COUP-TFII conf=20
COc1ccc(-n2nc(C(=O)NCC(=O)N3CCC4(CC3)OCCO4)c3ccccc3c2=O)cc1OC,-16,-19,-38,-11,-71,-19,nt,nt,
Cc1nn(Cc2ccccc2)c(Cl)c1C(=O)Nc1ccc(OC(F)(F)F)cc1,3,8,9,-2,-17,11,nt,nt,
O=C(Nc1ccc(Cl)cc1)Nc1nccs1,-11,-91,-19,-1,-48,-17,nt,nt,
CC[n+]1c(/C=C/C=C/c2ccc(N(C)C)cc2)sc2ccccc21,34,62*,79*,19*,-21,59,74*,3.5*,Gal4-VP16 ctr=23*;COUP-TFII conf=82*
C/C(=N\NC(=O)c1ccccc1O)c1c(O)n(C2CCCCC2)c(=O)[nH]c1=O,-9,-16,-7,2,-3,-9,nt,nt,
O=C1/C(=C/c2ccccc2)C[C@@]2(O)[C@H]3Cc4ccc(O)c5c4[C@@]2(CCN3CC2CC2)C1O5 (stereo partly specified),86*,83*,nt,nt,nt,84*,nt,nt,
SMILES,SRC1 inh,SRC3 inh,NR2F2 inh,GalR3 antag,SRC2 inh,LRH-1 inv ag,GalR3 conf,CNG parental,others
NC(=O)c1cn(C2OC(CO)C(O)C2O)c2ncnc(N)c12 (stereo unspecified),91*,89*,72*,81*,62*,98*,81*,0,Gal4-VP16 ctr=56*;COUP-TFII conf=86*
COc1ccc(C2=CC(c3ccc4c(c3)OCO4)c3c(c4ccccc4oc3=O)O2)cc1OC (stereo unspecified),-45,-7,-17,36*,-28,4,42*,1,
CNc1cc(Cl)c2nonc2c1[N+](=O)[O-],11,2,27,39*,-121,34,31*,0,
C[C@]12CCC3C(CCC4=CC(O)CC[C@@]43/C=N/O)C1(O)CCC2C1=CC(=O)OC1 (stereo partly specified),78*,71*,75*,15*,50,98*,nt,nt,Gal4-VP16 ctr=37*;COUP-TFII conf=68*
Oc1ccc(CC2CC3CCN2CC3)cc1O (stereo unspecified),-29,10,-10,-1,-18,13,nt,nt,
COc1ccc(C(Nc2ccccc2)P(=O)(Oc2ccccc2)Oc2ccccc2)cc1 (stereo unspecified),-9,17,-21,0,-7,14,nt,nt,
O=C(N/N=C/c1c(O)n(CCc2ccc(F)cc2)c(=O)[nH]c1=O)c1ccccc1,-84,-38,-17,1,-21,-22,nt,nt,
Nc1ncnc2c1ccn2[C@@H]1O[C@H](CO)[C@@H](O)[C@H]1O,82*,89*,64*,-6,64*,103*,nt,nt,Gal4-VP16 ctr=32*;COUP-TFII conf=51*
COc1ccc2c(C)c(CC(=O)N3C[C@H]4C[C@@H](C3)c3cccc(=O)n3C4)c(=O)oc2c1,-29,-15,-27,7,0,-18,nt,nt,
N#CC1c2ccccc2-n2nncc2CN1Cc1cc(Cl)cc(Cl)c1 (stereo unspecified),83*,91*,84*,-4,86*,93*,nt,nt,Gal4-VP16 ctr=56*;COUP-TFII conf=64*

# High-throughput results (PubChem BioAssay)
